Data published in the supplement of paper PMC9694430.

Assays:
Assay in all cases: thermal shift delta Tm vs DMSO control; higher = stronger stabilization (binding)
Details in all cases: 12.5 µM; protein concentration 2 µM
LOC_OS01G01410-cb001 = test system: LOC_OS01G01410-cb001
Procedure, shortened: (§1)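 Compounds dissolved in DMSO were added to purified rice kinase domain constructs, which had been expressed in E. coli, for differential scanning fluorimetry. Each well held 19.5 μl of 2 μM kinase in 100 mM potassium phosphate pH 7.5, 150 mM NaCl, 10% glycerol and 5 × SYPRO Orange. Fluorescence was followed from 25°C to 95°C at a rate of 0.05°C/s. Shifts in Boltzmann-fitted melting temperature are triplicate means relative to DMSO-only protein.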

LOC_OS01G02750-cb003 = test system: LOC_OS01G02750-cb003
Procedure, shortened: as §1

LOC_OS01G10900-cb004 = test system: LOC_OS01G10900-cb004
Procedure, shortened: as §1

LOC_OS01G13800-cb001 = test system: LOC_OS01G13800-cb001
Procedure, shortened: as §1

LOC_OS01G14860-cb001 = test system: LOC_OS01G14860-cb001
Procedure, shortened: as §1

LOC_OS01G21960-cb002 = test system: LOC_OS01G21960-cb002
Procedure, shortened: as §1

LOC_OS01G39600-cb002 = test system: LOC_OS01G39600-cb002
Procedure, shortened: as §1

LOC_OS01G48390-cb002 = test system: LOC_OS01G48390-cb002
Procedure, shortened: as §1

LOC_OS01G51400-cb002 = test system: LOC_OS01G51400-cb002
Procedure, shortened: as §1

LOC_OS01G52050-cb004 = test system: T1, LOC_OS01G52050-cb004
T1 sequence (whole entry): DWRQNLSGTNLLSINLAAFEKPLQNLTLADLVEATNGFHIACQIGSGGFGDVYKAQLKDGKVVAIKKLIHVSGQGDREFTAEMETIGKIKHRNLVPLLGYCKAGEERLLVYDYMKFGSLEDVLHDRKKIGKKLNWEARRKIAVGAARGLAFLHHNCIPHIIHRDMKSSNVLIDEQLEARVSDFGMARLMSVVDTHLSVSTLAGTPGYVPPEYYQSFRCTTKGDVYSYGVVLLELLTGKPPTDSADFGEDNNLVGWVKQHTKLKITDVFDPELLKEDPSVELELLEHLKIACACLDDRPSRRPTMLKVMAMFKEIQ
Procedure, shortened: as §1

| Compound | thermal shift delta Tm (LOC_OS01G01410-cb001) | thermal shift delta Tm (LOC_OS01G02750-cb003) | thermal shift delta Tm (LOC_OS01G10900-cb004) | thermal shift delta Tm (LOC_OS01G13800-cb001) | thermal shift delta Tm (LOC_OS01G14860-cb001) | thermal shift delta Tm (LOC_OS01G21960-cb002) | thermal shift delta Tm (LOC_OS01G39600-cb002) | thermal shift delta Tm (LOC_OS01G48390-cb002) | thermal shift delta Tm (LOC_OS01G51400-cb002) | thermal shift delta Tm (LOC_OS01G52050-cb004) |
| --- | --- | --- | --- | --- | --- | --- | --- | --- | --- | --- |
| COc1cccc(-n2c(=O)[nH]c3cc(Cl)n(-c4ccc(-c5cccc(OC)c5O)cc4)c3c2=O)c1 | 0.44 °C | 1.69 °C | -0.02 °C | 0.72 °C | 0.13 °C | 0.8 °C | -0.12 °C | 1.54 °C | 0.69 °C | 0.03 °C |
| CN(C)CCCn1cc(C2=C(c3c[nH]c4ccccc34)C(=O)NC2=O)c2ccccc21 | 0.25 °C | 0.71 °C | 0.3 °C | 0.25 °C | 1.17 °C | 2.73 °C | 0.78 °C | -0.07 °C | 0.26 °C | -0.04 °C |
| COc1ccc(Cl)cc1NC(=O)Nc1cc(C)nc2ccccc12 | 0.77 °C | 3.02 °C | 0.18 °C | 0.68 °C | 0.5 °C | 1.37 °C | -1.53 °C | 5.48 °C | 1.15 °C | 1.3 °C |
| COc1cc2ncnc(Nc3ccc(O)c(Br)c3)c2cc1OC | 1.47 °C | -0.02 °C | 0.65 °C | -0.02 °C | 0.9 °C | 0.93 °C | -1.06 °C | 3 °C | 0.29 °C | 1.31 °C |
| CNC(=O)c1cc(Oc2ccc(NC(=O)Nc3ccc(Cl)c(C(F)(F)F)c3)c(F)c2)ccn1 [Regorafenib (BAY 73-4506)] | 2.09 °C | 0.82 °C | 0.16 °C | 0.79 °C | 2.04 °C | 0.87 °C | 0.21 °C | 0.48 °C | 0.2 °C | 0.67 °C |
| CSc1cccc(Nc2ncc3cc(-c4c(Cl)cccc4Cl)c(=O)n(C)c3n2)c1 | 0.57 °C | 0.56 °C | 1.7 °C | 0.31 °C | 0.06 °C | 0.55 °C | -0.21 °C | 0.12 °C | 0.18 °C | 0.18 °C |
| COc1cc2ncnc(Sc3nnc(C)s3)c2cc1OC | 1.2 °C | 0.37 °C | 0.57 °C | -0.34 °C | 0.11 °C | 0.06 °C | -0.24 °C | 2.02 °C | 0.02 °C | 0.91 °C |
| CC1=C(C(=O)Nc2ccc3[nH]ncc3c2)C(c2ccc(F)cc2)NC(=O)N1 (stereo not given) | 0.44 °C | 1.19 °C | 0.21 °C | 0.88 °C | 0.96 °C | 0.9 °C | 0.5 °C | 0.28 °C | 0.23 °C | 4.76 °C |
| CN(c1ccccc1CNc1nc(Nc2ccc3c(c2)CC(=O)N3)ncc1C(F)(F)F)S(C)(=O)=O | 2.5 °C | 7.01 °C | 2.35 °C | 0.34 °C | 5.2 °C | 2.72 °C | 8.33 °C | 3.62 °C | 1.93 °C | 8.95 °C |
| Nc1ncnc2n[nH]c(Nc3ccc(F)cc3)c12 | 1.74 °C | 1.17 °C | 1.94 °C | -0.28 °C | 0.76 °C | 1.31 °C | 2.02 °C | 1.2 °C | 0.33 °C | 1.46 °C |
| O=c1cc(N2CCOCC2)oc2c1ccc1ccccc12 | -0.07 °C | 2.24 °C | 1.69 °C | 0.55 °C | 0.74 °C | -0.09 °C | -0.09 °C | 0.43 °C | -0.05 °C | 0.24 °C |
| Cc1ccc([N+](=O)[O-])cc1S(=O)(=O)N(C)/N=C/c1cnc2ccc(Br)cn12 | 1.6 °C | 11.6 °C | 7.32 °C | 0.52 °C | 8.02 °C | 3.8 °C | 1.85 °C | 1.1 °C | 0.2 °C | 11.7 °C |
| Cc1ncc(CO)c(CO)c1O [Pyridoxine] | -0.03 °C | 0.64 °C | 0.29 °C | -0.11 °C | 0.24 °C | 0.13 °C | -0.13 °C | 0.22 °C | 0.06 °C | 4.05 °C |
| O=C1Nc2ccc(CN3C(=O)CSC3=O)cc2/C1=C/c1cc(CN2CCOCC2)c[nH]1 | 1.25 °C | 3.61 °C | 0.75 °C | 0.08 °C | 0.42 °C | 0.16 °C | 0.49 °C | 1.28 °C | 0.13 °C | 2.79 °C |
| CCN(CC)CCNC(=O)c1c(C)[nH]c(/C=C2\C(=O)Nc3ccc(F)cc32)c1C [Sunitinib] | 3.95 °C | 1.72 °C | 0.25 °C | -0.3 °C | 1.43 °C | 2.21 °C | 2.9 °C | 1.72 °C | 0.22 °C | 7.91 °C |
| COc1cc(Nc2ncc3c(n2)-c2ccc(Cl)cc2C(c2c(F)cccc2OC)=NC3)ccc1C(=O)O [Alisertib (MLN8237)] | 0.87 °C | 0.27 °C | -0.01 °C | -0.04 °C | 0.35 °C | -0.3 °C | 3.62 °C | -0.18 °C | -0.33 °C | 0.48 °C |
| O=c1cc(-c2cccc3c2Sc2ccccc2S3)oc(N2CCOCC2)c1 | 0.6 °C | -5.37 °C | 1.94 °C | 0.13 °C | 2.44 °C | 0.44 °C | 0.29 °C | 2.17 °C | -0.12 °C | -0.44 °C |
| Cc1nc(Nc2ncc(C(=O)Nc3c(C)cccc3Cl)s2)cc(N2CCN(CCO)CC2)n1 [Dasatinib] | 1.38 °C | 0.59 °C | 4.47 °C | 0.61 °C | 0.27 °C | 1.22 °C | 5.93 °C | 0.6 °C | 0.66 °C | 0.79 °C |
| CC[C@@H]1C(=O)N(C)c2cnc(Nc3ccc(C(=O)N[C@H]4CC[C@H](N5CCN(CC6CC6)CC5)CC4)cc3OC)nc2N1C(C)C [Volasertib (BI 6727)] | 0.74 °C | 0.38 °C | 0.15 °C | 0.22 °C | 0.21 °C | 0.37 °C | 0.25 °C | 0.32 °C | 0.11 °C | 0.22 °C |
